We go through 35 molecules from ChEMBL document CHEMBL3988442, “University of Dundee, Small-Polar-MMV Screening Library” (2021).

In this test the target is T1, Methionyl-tRNA synthetase, putative (Leishmania donovani (strain BPK282A1)) (UniProt E9BF75).
T1 sequence (whole entry): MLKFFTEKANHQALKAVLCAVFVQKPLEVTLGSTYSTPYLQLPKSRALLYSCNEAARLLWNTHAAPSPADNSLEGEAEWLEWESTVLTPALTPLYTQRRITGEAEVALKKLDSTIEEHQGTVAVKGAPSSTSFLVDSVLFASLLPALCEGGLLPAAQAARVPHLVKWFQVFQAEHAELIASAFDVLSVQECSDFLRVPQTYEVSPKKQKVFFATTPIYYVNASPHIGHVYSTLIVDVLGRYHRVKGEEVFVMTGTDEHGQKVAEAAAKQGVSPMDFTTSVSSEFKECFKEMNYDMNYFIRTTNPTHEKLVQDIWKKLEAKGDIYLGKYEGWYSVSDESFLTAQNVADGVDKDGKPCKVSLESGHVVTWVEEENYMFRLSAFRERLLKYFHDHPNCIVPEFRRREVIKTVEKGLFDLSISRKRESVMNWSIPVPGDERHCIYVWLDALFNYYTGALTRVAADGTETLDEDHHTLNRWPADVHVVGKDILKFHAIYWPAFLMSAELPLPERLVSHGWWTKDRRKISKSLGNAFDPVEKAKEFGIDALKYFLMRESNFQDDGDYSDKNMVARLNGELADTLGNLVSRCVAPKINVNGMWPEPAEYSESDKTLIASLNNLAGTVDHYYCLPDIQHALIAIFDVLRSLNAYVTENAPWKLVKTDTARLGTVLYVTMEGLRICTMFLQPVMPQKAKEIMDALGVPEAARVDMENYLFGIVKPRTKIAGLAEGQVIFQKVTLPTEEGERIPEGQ
The test is described as follows: Leishmania donovani Methionine tRNA synthetase (LdMetRS):v7. Dose response assay. It counts as functional. On the set-up: conc 80 nM, time 150 minutes.

For `Cc1sc2nc(-c3cccnc3)nc(NCCOCCO)c2c1C`, the PXC50 by setting is: (MAX_EFFECT 9.042553191) < 4; (MAX_EFFECT 9.844559585) < 4.
For the molecule `COc1ccc(C(=O)[C@H]2C[C@@H]2CN(Cc2ccccn2)Cc2ccccn2)cc1`, the PXC50 reads like this: (MAX_EFFECT 11.1627907) < 4; (MAX_EFFECT 16.55011655) < 4.
Consider `Nc1cc(C(=O)O)c(Cl)cc1Cl`, for which the PXC50 by setting is: (MAX_EFFECT 6.695464363) < 3; (MAX_EFFECT 9.69581749) < 3.
On to `Cc1nc(NCc2cccnc2)c2c3c(sc2n1)CC(C)CC3` (stereo not given), for which the PXC50 runs as follows: (MAX_EFFECT 20.10178117) < 4; (MAX_EFFECT 27.4559194) < 4.
As for `CC(=O)N1CCCC(NC(=O)c2ccc3ccc(N4CCN(S(C)(=O)=O)CC4)n3c2)C1` (stereo not given), the PXC50 by setting is: (BOTTOM 3.656156878, HILLSLOPE 2.486754691, MAX_EFFECT 66.17915905, TOP 66.88204214) 4.81; (BOTTOM -4.526143978, HILLSLOPE 1.702686974, MAX_EFFECT 60.76555024, TOP 62.80104332) 5.
In the case of `CC1CCc2c(sc3nc(CN4CCOCC4)nc(NCC4CC4)c23)C1` (stereo not given), the PXC50 by setting is: (MAX_EFFECT 17.08542714) < 4; (MAX_EFFECT 17.93611794) < 4.
On to `Cc1sc2nc(CN(C)Cc3ccc(C(F)(F)F)cc3)nc(N)c2c1C`, for which the PXC50 (MAX_EFFECT 10.05291005) was < 4 and the PXC50 (MAX_EFFECT 12.8) was < 4.
Take `CCc1ccc(CN(C)Cc2nc(N)c3c(C)c(C)sc3n2)cc1`: the PXC50 reads like this: (MAX_EFFECT 28.57142857) < 4; (MAX_EFFECT 30.4) < 4.
Take `COCCNc1nc(CN2CCCC2)nc2sc3c(c12)CCCC3`: the PXC50 (MAX_EFFECT 13.54166667) is < 4 and the PXC50 (MAX_EFFECT 14.03508772) is < 4.
For `Oc1c(Cl)cc(Cl)cc1CNc1nccs1`, the PXC50 runs as follows: (MAX_EFFECT 15.39923954) < 3; (MAX_EFFECT 20.51835853) < 3.
As for `N[C@H](COc1cccc(F)c1Oc1ccc(Cl)cc1)c1ccccc1`, the PXC50 runs as follows: (BOTTOM 4.511954534, HILLSLOPE 1.875524354, MAX_EFFECT 67.28778468, TOP 93.68195714) 4.2; (BOTTOM -3.133728258, HILLSLOPE 1.050142996, MAX_EFFECT 53.9445629, TOP 100.0) 4.1.
As to `O=C(NCC1(O)CCC(F)(F)CC1)c1cc(=O)c2cc(F)ccc2o1`, the PXC50 is, setting by setting: (MAX_EFFECT 1.754385965) < 4; (MAX_EFFECT 9.021113244) < 4.
In the case of `CC(C)C[C@H](N)COc1ccccc1-c1ccccn1`, the PXC50 runs as follows: (MAX_EFFECT 10.44776119) < 4; (MAX_EFFECT 11.38716356) < 4.
With `Cc1cc2ccc(N3CCN(S(C)(=O)=O)CC3)n2cc1C(=O)NC1CCCC1`, the PXC50 was < 4 (MAX_EFFECT 43.22916667) and < 4 (MAX_EFFECT 44.29824561).
Turning to `CC(C)NC(=O)c1ccc2ccc(N3CCN(S(C)(=O)=O)CC3)n2c1`, the PXC50 amounted to 4.88 (BOTTOM 1.200641937, HILLSLOPE 2.342552546, MAX_EFFECT 57.54716981, TOP 55.68048652) and 4.95 (BOTTOM 2.289724742, HILLSLOPE 1.802731874, MAX_EFFECT 51.59817352, TOP 52.80479707).
Turning to `Cc1nc(N2CCN(C(=O)C3CC3)CC2)c2c3c(sc2n1)CC(C)CC3` (stereo not given), the PXC50 was < 4 (MAX_EFFECT 43.2160804) and < 4 (MAX_EFFECT 47.91154791).
In the case of `CCOC(=O)N1CCN(c2nc(C)nc3scc(-c4cccs4)c23)CC1`, the PXC50 runs as follows: (MAX_EFFECT 28.24427481) < 4; (MAX_EFFECT 28.46347607) < 4.
In the case of `Cc1nc(N2CCN(c3ccccc3O)CC2)c2c3c(sc2n1)CCC3`, the PXC50 is, setting by setting: (BOTTOM -0.0879, HILLSLOPE 1.043556985, MAX_EFFECT 58.82352941, TOP 100.0) 4.16; (BOTTOM -4.305210646, HILLSLOPE 1.068745934, MAX_EFFECT 61.20218579, TOP 100.0) 4.17.
With `Cc1sc2nc(CN3CCOCC3)nc(NC3CCS(=O)(=O)C3)c2c1C` (stereo not given), the PXC50 reads like this: (MAX_EFFECT 9.625668449) < 4; (MAX_EFFECT 10.38251366) < 4.
As to `CN1CCN(c2ccc3ccc(C(=O)N4CCCCO4)cn23)CC1`, the PXC50 is < 4 (MAX_EFFECT 12.20657277) and < 4 (MAX_EFFECT 19.44444444).
For `CCOC(=O)c1sc2nc(CN3CCCCC3)nc(NC3CC3)c2c1C`, the PXC50 (MAX_EFFECT 16.58291457) is < 4 and the PXC50 (MAX_EFFECT 18.42751843) was < 4.
With `N[C@H](COc1cccc(F)c1Oc1ccc(Cl)cc1)Cc1ccccc1`, the PXC50 reads like this: (BOTTOM 1.014480123, HILLSLOPE 1.236846962, MAX_EFFECT 63.97515528, TOP 100.0) 4.22; (BOTTOM 4.768215501, HILLSLOPE 2.241755438, MAX_EFFECT 75.26652452, TOP 100.0) 4.22.
For the molecule `CC(C)C[C@H](N)COc1ccccc1-c1ccccc1`, the PXC50 runs as follows: (MAX_EFFECT 19.82942431) < 4; (MAX_EFFECT 21.32505176) < 4.
With `Cn1ncc2c(OCCO)nc(Nc3ccc(F)c(F)c3)nc21`, the PXC50 (MAX_EFFECT 18.30188679) was < 4 and the PXC50 (MAX_EFFECT 21.91780822) was < 4.
On to `CCc1nc(NCCCC(=O)O)c2c3c(sc2n1)CCC3`, for which the PXC50 was < 4 (MAX_EFFECT 7.808564232) and < 4 (MAX_EFFECT 8.905852417).
On to `Cc1sc2nc(CN3CCCC3)nc(NC3CCCC3)c2c1C`, for which the PXC50 was < 4 (MAX_EFFECT 34.69387755) and < 4 (MAX_EFFECT 40.15151515).
`Cc1nc(N2CCCCC2)c2c(-c3cccs3)csc2n1`: the PXC50 is < 4 (MAX_EFFECT 30.98236776) and < 4 (MAX_EFFECT 31.29770992).
Take `Cc1nc(NCCNC(=O)c2ccccc2)c2c3c(sc2n1)CCCC3`: the PXC50 is, setting by setting: (MAX_EFFECT 14.39393939) < 4; (MAX_EFFECT 19.3877551) < 4.
Consider `Cc1cc2c(N3CCN(CCO)CC3)nc(-c3cccnc3)nc2s1`, for which the PXC50 runs as follows: (MAX_EFFECT 11.05527638) < 4; (MAX_EFFECT 12.53071253) < 4.
`Cc1nc(N2CCNC(=O)CC2C)c2c(-c3ccccc3)csc2n1` (stereo not given): the PXC50 runs as follows: (MAX_EFFECT 10.43256997) < 4; (MAX_EFFECT 12.34256927) < 4.
In the case of `CCc1nc(NCCO)c2cc(CC)sc2n1`, the PXC50 (MAX_EFFECT 6.532663317) is < 4 and the PXC50 (MAX_EFFECT 10.07371007) was < 4.
Consider `N[C@H](COc1cccc(F)c1Oc1ccc(Cl)cc1)CC1CCCCC1`, for which the PXC50 came to 4.49 (BOTTOM 8.516712257, HILLSLOPE 1.897669447, MAX_EFFECT 94.20289855, TOP 100.0) and 4.51 (BOTTOM 8.547488971, HILLSLOPE 2.365761437, MAX_EFFECT 99.14712154, TOP 101.5267465).
As for `COc1cccc(-c2cc(C(F)(F)F)nc(N3CCCC3)n2)c1`, the PXC50 runs as follows: (MAX_EFFECT 5.303030303) < 4; (MAX_EFFECT 7.142857143) < 4.
With `Cc1sc(C)c(C(F)(F)F)c1CNCCCNc1cc(=O)c2ccccc2[nH]1`, the PXC50 was found to be 5.58 (BOTTOM -1.155419978, HILLSLOPE 1.172834864, MAX_EFFECT 100.9302326, TOP 101.3032533) and 5.56 (BOTTOM -1.471807315, HILLSLOPE 1.111829353, MAX_EFFECT 101.8648019, TOP 104.5162556).
Regarding `Cc1nc(NCCC(=O)NC(C)C)c2c3c(sc2n1)CCC3`, the PXC50 (MAX_EFFECT -1.058201058) is < 4 and the PXC50 (MAX_EFFECT -2.133333333) was < 4.
